This is an account of results in PubChem BioAssay AID720597 (Broad Institute, 2013).

Structures are written as SMILES. Entries with a potency or affinity are not part of this list. Active and inactive are the calls of the source.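 Rule for the calls: active = fitted half-maximal dose no more than twice the top valid tested dose, for compounds that lower signal; inconclusive = fit invalid, or curve flat with activity between -70 and -30; inactive = potency past limit, curve flat within ±30, or signal increasing.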

This assay deals with NAD-dependent protein deacylase sirtuin-5, mitochondrial (Homo sapiens) (UniProt Q9NXA8). Description: SIRT5 deacylase inhibitors, dose response, biochemical, fluorescence imaging, cherry-pick, set 6 (AID 720597).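 Note: lower AMC signal can also come from blocking the trypsin step.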 Particulars: Purified SirT5, succinyl-peptide-AMC/trypsin fluorescence; series mostly up to 15 µM.
NAD-dependent protein deacylase sirtuin-5, mitochondrial (Homo sapiens), sequence (Q9NXA8 whole entry, looked up): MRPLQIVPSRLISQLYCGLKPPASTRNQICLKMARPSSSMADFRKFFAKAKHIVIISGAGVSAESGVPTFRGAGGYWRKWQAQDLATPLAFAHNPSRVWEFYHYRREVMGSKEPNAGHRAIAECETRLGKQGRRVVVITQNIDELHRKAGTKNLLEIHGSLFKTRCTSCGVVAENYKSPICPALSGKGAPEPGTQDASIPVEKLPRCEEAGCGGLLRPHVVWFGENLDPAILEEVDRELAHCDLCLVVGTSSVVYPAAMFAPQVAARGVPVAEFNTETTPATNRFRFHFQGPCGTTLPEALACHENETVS
Consider `COc1ccc(CN(C)C[C@@H]2Oc3ccc(NC(=O)Nc4ccc(OC)cc4)cc3C(=O)N([C@@H](C)CO)C[C@H]2C)cc1`, for which the compound was classed as inactive.

With `C[C@H](CO)N1C[C@H](C)[C@H](CN(C)C(=O)NC2CCCCC2)Oc2ccc(NC(=O)Nc3ccccc3)cc2C1=O`, the call was inactive.

On to `O=C(Nc1ccccc1F)N1C[C@@H]2N[C@H](C1)C2c1ccc(/C=C/c2ccccc2)cc1` (some centres undefined), for which the compound was called inactive.

For `CCN1[C@@H]2c3ccc(-c4ccccc4)c(=O)n3C[C@@H]2[C@@H](CO)[C@@H]1C(=O)NCc1ccccc1`, the compound was called inactive.

For `COCCNC(=O)c1cc2c(c(-c3cccc(-c4cccc(F)c4)c3)n1)[C@@H](CCO)N([S@](=O)C(C)(C)C)C2`, the outcome was inactive.

With `COc1cccc(CNC(=O)C[C@H]2CC[C@@H]3[C@@H](COc4ccc(NC(=O)c5cccs5)cc4C(=O)N3C)O2)c1`, the call was inactive.

On to `C[C@@H]1CN([C@H](C)CO)C(=O)c2c(c3ccccc3n2C)-c2ccccc2CO[C@@H]1CN(C)Cc1cccc2c1OCCCO2`, for which the result was inactive.

As to `Cc1noc(C)c1S(=O)(=O)N(C)C[C@@H]1Oc2ccc(NC(=O)Cn3cnnn3)cc2C(=O)N([C@@H](C)CO)C[C@@H]1C`, the compound was classed as inactive.

For `CN(C)CC#Cc1ccc([C@@H]2[C@@H](CO)N3C(=O)CN(C(=O)c4cccc(F)c4)C[C@@H]23)cc1`, the outcome was inactive.

In the case of `C[C@@H]1CCCCO[C@@H](CN(C)C(=O)Nc2ccc(C(F)(F)F)cc2)[C@@H](C)CN([C@H](C)CO)C(=O)c2cc(NS(=O)(=O)c3ccc(Cl)cc3)ccc2O1`, the compound was classed as inactive.

Consider `Cc1ccc(S(=O)(=O)Nc2ccc3c(c2)C(=O)N([C@H](C)CO)C[C@@H](C)[C@@H](CN(C)S(=O)(=O)c2ccccc2)OCCCC[C@@H](C)O3)cc1`, for which the call was inactive.

Regarding `C[C@H](CO)N1C[C@H](C)[C@@H](CN(C)S(=O)(=O)c2ccc(F)cc2)Oc2cc(C3=CCCCC3)ccc2S1(=O)=O`, the result was inactive.

For `O=C(CCN1CCCCC1)N[C@@H]1CC[C@@H](CC(=O)N2CCC(Cc3ccccc3)CC2)O[C@H]1CO`, the outcome was inactive.

As for `COc1ccc(CN(C)C[C@H]2Oc3c(NS(=O)(=O)c4ccccc4)cccc3C(=O)N([C@@H](C)CO)C[C@H]2C)cc1`, the compound was called inactive.

On to `CCC(=O)N1[C@H](CO)[C@H](c2ccc(-c3ccccc3)cc2)[C@H]1CN(CC)C(C)=O`, for which the result was inactive.

Take `C[C@@H]1CN([C@H](C)CO)C(=O)c2cc(-c3ccc(F)cc3)cnc2O[C@H]1CN(C)C(=O)Cc1ccccn1`: the call was inactive.

Consider `COc1ccc(C#Cc2ccc([C@H]3[C@@H](CO)N4C(=O)CN(C(C)=O)C[C@H]34)cc2)cc1`, for which the call was inactive.

Consider `C[C@H]1CN([C@@H](C)CO)S(=O)(=O)c2ccc(/C=C/c3ccccc3)cc2O[C@H]1CN(C)C(=O)NC1CCCCC1`, for which the call was inactive.

Take `C[C@H](CO)N1C[C@H](C)[C@@H](CN(C)Cc2ccc(C(=O)O)cc2)Oc2ccc(NS(=O)(=O)c3ccc(Cl)cc3)cc2C1=O`: the compound was classed as inactive.

Regarding `C[C@@H]1CCCCO[C@@H](CN(C)C(=O)Nc2ccc(C(F)(F)F)cc2)[C@H](C)CN([C@@H](C)CO)C(=O)c2cc(NS(=O)(=O)c3ccc(Cl)cc3)ccc2O1`, the result was inactive.

`COc1ccccc1S(=O)(=O)N(C)C[C@@H]1Oc2cc(C#CCC(C)C)ccc2S(=O)(=O)N([C@@H](C)CO)C[C@@H]1C`: the compound was classed as inactive.

For the compound `O=C(NCC[C@@H]1CC[C@H](NC(=O)C2CC2)[C@H](CO)O1)c1cc(Cl)cc(Cl)c1`, the result was inactive.

For the compound `O=C(Nc1cc(F)ccc1F)N1CC(=O)N2[C@@H](CO)[C@@H](c3ccc(C#CC4CCCCC4)cc3)[C@@H]2C1`, the call was inactive.

Take `C[C@@H]1CN([C@@H](C)CO)S(=O)(=O)c2ccc(C#Cc3cccc(F)c3)cc2O[C@@H]1CN(C)S(=O)(=O)c1ccccc1F`: the result was inactive.

Take `C[C@H](CO)N1C[C@H](C)[C@H](CN(C)Cc2ccncc2)Oc2ccc(NC(=O)CCN3CCOCC3)cc2C1=O`: the compound was called inactive.

Take `COc1ccc(S(=O)(=O)Nc2ccc3c(c2)C(=O)N([C@H](C)CO)C[C@@H](C)[C@H](CN(C)Cc2ccc(C(F)(F)F)cc2)OCCCC[C@@H](C)O3)cc1`: the compound was classed as inactive.

Turning to `CCOC(=O)N(C)C[C@@H]1OCc2ccccc2-c2ccccc2C(=O)N([C@@H](C)CO)C[C@H]1C`, the compound was called inactive.

Turning to `CCNC(=O)C[C@H]1CC[C@H]2[C@@H](COC[C@@H](O)CN2C(=O)Nc2ccc(C(F)(F)F)cc2)O1`, the compound was classed as inactive.

Consider `COCC#Cc1ccc2c(c1)O[C@@H](CN(C)CC1CCCC1)[C@H](C)CN([C@@H](C)CO)S2(=O)=O`, for which the compound was called inactive.

For `C[C@@H]1CN([C@H](C)CO)C(=O)c2cccc(NC(=O)c3nc4ccccc4s3)c2O[C@@H]1CN(C)C(=O)NC1CCCCC1`, the call was inactive.

With `C[C@@H]1CN([C@@H](C)CO)C(=O)Cc2cc(NS(=O)(=O)c3ccc(Cl)cc3)ccc2O[C@@H]1CN(C)CC1CCCCC1`, the result was inactive.

With `Cc1ccc(S(=O)(=O)N(C)C[C@@H]2OCCCC[C@H](C)Oc3ccc(NS(=O)(=O)c4ccccc4)cc3C(=O)N([C@H](C)CO)C[C@@H]2C)cc1`, the outcome was inactive.

As for `CCCC#Cc1ccc([C@H]2[C@@H](CO)N3CCCCN(S(=O)(=O)Cc4ccccc4)C[C@H]23)cc1`, the compound was classed as inactive.

Regarding `CC(=O)N(C)C[C@H]1Oc2ncc(C#CCC3CCCC3)cc2C(=O)N([C@@H](C)CO)C[C@H]1C`, the call was inactive.

Turning to `O=C(NCC[C@@H]1CC[C@@H](NS(=O)(=O)c2cccc(F)c2)[C@@H](CO)O1)C1CCOCC1`, the result was inactive.

Consider `Cc1noc(C)c1S(=O)(=O)N(C)C[C@H]1Oc2ccc(NC(=O)Cn3cnnn3)cc2CC(=O)N([C@H](C)CO)C[C@H]1C`, for which the compound was called inactive.

Take `O=S(=O)(c1cccs1)N1CCCCN2[C@H](CO)[C@H](c3ccc(C4=CCCCC4)cc3)[C@H]2C1`: the result was inactive.

In the case of `CO[C@H]1CN(C)C(=O)c2ccc(NC(C)=O)cc2OC[C@H](C)N(Cc2nccs2)C[C@@H]1C`, the compound was classed as inactive.

In the case of `C[C@H]1CCCCO[C@@H](CN(C)C(=O)Nc2ccc(C(F)(F)F)cc2)[C@@H](C)CN([C@@H](C)CO)C(=O)c2cc(NS(=O)(=O)c3ccc(Cl)cc3)ccc2O1`, the call was inactive.
